Assay results: the supplement of paper PMC10849652
About 8,800 targets were measured; listed, in parts, are those with a hit and a random draw of the rest. About 0.5% of all pairs of compound and target were hits.

Tests used:
Assay in all cases: log2 fold change, soluble protein after heating vs DMSO (PISA); higher = thermal stabilisation; K562 lysate, 10 uM; active = over 0.2 and 3.5 SD of the protein, either way, in both replicates (recomputed)
erlotinib = compound: C#Cc1cccc(Nc2ncnc3cc(OCCOC)c(OCCOC)cc23)c1 [erlotinib]
Summary of the method: (§1)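 Soluble protein was defined as the supernatant remaining after 21,000xg for 90 min, following pooling of heated aliquots and adjustment to 0.5% NP-40 at 4°C. Before that, crude K562 extract at 1 mg/mL protein in PBS pH 7.4 with 1 mM MgCl2 was treated with 10 μM compound for 30 min and heated for 3 min across 48°C-58°C. Quantification used TMTpro 16plex LC-MS/MS with channel sums equalised, and values are log-two fold changes in thermal stability relative to solvent controls from duplicates.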

[1] = compound: C/C(=N\NC(=O)C1=CC(=CC=C1)S(=O)(=O)N2CCOCC2)/C3=C(C=CC(=C3)Cl)O
Summary of the method: as §1

[2] = compound: C1=CC(=CC=C1C2=NC3=C(N2)C=C(C=C3)C(=O)N)OC4=CC=C(C=C4)Cl
Summary of the method: as §1

[3] = compound: C1=CC2=C(C=CC(=C2)/C=C\3/C(=O)NC(=NCC4=CC=CS4)S3)N=C1
Summary of the method: as §1

[4] = compound: C1=CC2=NC=CN=C2C=C1/C=C/3\C(=O)NC(=O)S3
Summary of the method: as §1

[5] = compound: C1=CC=C(C=C1)C2=NC(=C(N2)C3=CC=NC=C3)C4=CC(=C(C=C4)Cl)O
Summary of the method: as §1

[6] = compound: C1=CC=C2C(=C1)C3=NNC4=CC=CC(=C43)C2=O
Summary of the method: as §1

[7] = compound: C1CCN(C1)C(=O)NC2=CC=CC(=C2)NC3=NC=C(C(=N3)NCCC4=CN=CN4)Br
Summary of the method: as §1

[8] = compound: C1CN(CCC1(CC2=CC=C(C=C2)Cl)N)C3=NC=NC4=C3C=CN4
Summary of the method: as §1

IRAK-1-4 Inhibitor I = compound: C1COCCN1CCN2C3=CC=CC=C3N=C2NC(=O)C4=CC(=CC=C4)[N+](=O)[O-] [IRAK-1-4 Inhibitor I]
Summary of the method: as §1

ibrutinib = compound: C=CC(=O)N1CCC[C@@H](n2nc(-c3ccc(Oc4ccccc4)cc3)c3c(N)ncnc32)C1 [ibrutinib]
Summary of the method: as §1

[9] = compound: CC(=O)c1cnc2ccc(-c3cc(Cl)c(O)c(Cl)c3)nc2c1N[C@H]1CC[C@H](CN(C)C)CC1
Summary of the method: as §1

ralimetinib = compound: CC(C)(C)Cn1c(N)nc2ccc(-c3[nH]c(C(C)(C)C)nc3-c3ccc(F)cc3)nc21 [ralimetinib]
Summary of the method: as §1

[10] = compound: CC(C)(O)CC(=O)NCCn1ccc2ncnc(Nc3ccc(Oc4cccc(C(F)(F)F)c4)c(Cl)c3)c21
Summary of the method: as §1

[11] = compound: CC(C)C1=C2N=C(C=C(N2N=C1)NCC3=CC=CC=C3)NCCCCCCN
Summary of the method: as §1

[12] = compound: CC1=C(C(CC(=O)N1)C2=CC=C(C=C2)C(F)(F)F)C(=O)NC3=C(C=C4C(=C3)C=NN4)F
Summary of the method: as §1

[13] = compound: CC1=C(C2=C(C=C1)C(=O)C3=CC=CC=C3N2CCCN)C
Summary of the method: as §1

[14] = compound: CC1=C(C=C(C=C1)NC(=O)C2=CC(=CC=C2)C(C)(C)C#N)NC3=CC4=C(C=C3)N=CN(C4=O)C
Summary of the method: as §1

[15] = compound: CC1=C(C=C(C=C1)NC(=O)C2=CC(=CC=C2)N(C)C)NC(=O)C3=CC=C(C=C3)O
Summary of the method: as §1

[16] = compound: CC1=CC=C(C=C1)SC2=C3C=C(SC3=CN=C2)C(=O)N
Summary of the method: as §1

Measured: log2 fold change

GOLGA1 (UniProt Q92805)
Sequence of UniProt Q92805 (Q92805 whole entry, looked up): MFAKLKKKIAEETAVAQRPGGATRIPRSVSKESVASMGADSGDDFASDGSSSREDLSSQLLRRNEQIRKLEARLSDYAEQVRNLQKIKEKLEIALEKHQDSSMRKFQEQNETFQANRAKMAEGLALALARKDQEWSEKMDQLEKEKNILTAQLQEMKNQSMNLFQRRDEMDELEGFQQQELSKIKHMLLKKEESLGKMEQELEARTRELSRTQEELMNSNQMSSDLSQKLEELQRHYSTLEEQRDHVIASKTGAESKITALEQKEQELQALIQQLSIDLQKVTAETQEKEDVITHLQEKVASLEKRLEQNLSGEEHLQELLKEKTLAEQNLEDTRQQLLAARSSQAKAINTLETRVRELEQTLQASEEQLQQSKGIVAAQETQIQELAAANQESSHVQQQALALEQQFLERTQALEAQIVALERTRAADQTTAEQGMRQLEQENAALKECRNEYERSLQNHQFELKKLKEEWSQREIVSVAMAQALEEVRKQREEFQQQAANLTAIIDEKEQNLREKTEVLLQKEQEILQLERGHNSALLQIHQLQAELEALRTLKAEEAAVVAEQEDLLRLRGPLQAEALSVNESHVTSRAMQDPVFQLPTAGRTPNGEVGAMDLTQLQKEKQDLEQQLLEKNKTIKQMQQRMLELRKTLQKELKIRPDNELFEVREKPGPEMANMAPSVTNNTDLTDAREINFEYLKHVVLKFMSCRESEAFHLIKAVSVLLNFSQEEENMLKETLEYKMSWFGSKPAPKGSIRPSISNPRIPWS
inactive: erlotinib 0.029 | [1] 0.09 | [2] -0.002 | [3] -0.004 | [4] 0.021 | [5] 0 | [6] 0.124 | [7] 0.018 | [8] 0.038 | IRAK-1-4 Inhibitor I 0.017 | ibrutinib 0.128 | [9] 0.008 | ralimetinib -0.024 | [10] -0.018 | [11] -0.019 | [12] 0.081 | [13] 0.027 | [14] -0.023 | [15] 0.019 | [16] 0.034

HNRNPD isoform 2 (UniProt Q14103)
Sequence of UniProt Q14103 (Q14103 whole entry, looked up): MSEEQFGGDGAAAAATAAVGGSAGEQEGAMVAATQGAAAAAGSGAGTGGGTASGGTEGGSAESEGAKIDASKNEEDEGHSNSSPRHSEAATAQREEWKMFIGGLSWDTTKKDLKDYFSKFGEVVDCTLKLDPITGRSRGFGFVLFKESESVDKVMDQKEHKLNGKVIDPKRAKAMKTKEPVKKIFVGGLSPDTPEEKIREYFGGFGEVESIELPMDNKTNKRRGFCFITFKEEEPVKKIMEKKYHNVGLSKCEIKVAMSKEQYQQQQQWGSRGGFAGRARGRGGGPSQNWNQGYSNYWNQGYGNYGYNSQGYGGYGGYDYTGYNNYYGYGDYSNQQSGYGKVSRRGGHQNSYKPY
inactive: erlotinib -0.001 | [1] -0.014 | [2] -0.022 | [3] -0.027 | [4] 0.049 | [5] 0.014 | [6] -0.023 | [7] 0.012 | [8] -0.009 | IRAK-1-4 Inhibitor I 0.018 | ibrutinib 0 | [9] -0.142 | ralimetinib -0.039 | [10] -0.01 | [11] 0.016 | [12] -0.046 | [13] 0.001 | [14] 0.034 | [15] -0.014 | [16] -0.011

ISY1 isoform 1 (UniProt Q9ULR0)
Sequence of UniProt Q9ULR0 (Q9ULR0 whole entry, looked up): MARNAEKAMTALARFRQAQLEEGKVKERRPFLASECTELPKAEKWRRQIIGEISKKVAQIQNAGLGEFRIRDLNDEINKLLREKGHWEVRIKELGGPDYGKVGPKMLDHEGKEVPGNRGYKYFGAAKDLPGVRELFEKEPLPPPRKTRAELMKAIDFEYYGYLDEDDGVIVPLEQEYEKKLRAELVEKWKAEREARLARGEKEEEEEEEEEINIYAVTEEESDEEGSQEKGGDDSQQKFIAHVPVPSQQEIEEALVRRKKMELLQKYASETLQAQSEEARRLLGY
inactive: erlotinib 0.022 | [1] 0.07 | [2] 0.02 | [3] 0.06 | [4] 0.018 | [5] 0.004 | [6] -0.004 | [7] 0.031 | [8] 0.068 | IRAK-1-4 Inhibitor I 0.014 | ibrutinib 0.019 | [9] 0.028 | ralimetinib 0.007 | [10] -0.029 | [11] -0.056 | [12] -0.019 | [13] -0.157 | [14] -0.006 | [15] -0.02 | [16] -0.04

HMGB1 (UniProt P09429)
inactive: erlotinib -0.024 | [1] -0.017 | [2] -0.021 | [3] -0.03 | [4] -0.001 | [5] 0.035 | [6] 0.007 | [7] 0.012 | [8] 0.001 | IRAK-1-4 Inhibitor I -0.015 | ibrutinib -0.012 | [9] -0.013 | ralimetinib -0.102 | [10] 0.057 | [11] 0.032 | [12] -0.022 | [13] -0.002 | [14] 0.036 | [15] -0.077 | [16] -0.098

GPR108 (UniProt Q9NPR9)
inactive: erlotinib 0.035 | [1] 0.022 | [2] 0 | [3] 0.066 | [4] 0.015 | [5] 0.056 | [6] -0.028 | [7] -0.015 | [8] 0.03 | IRAK-1-4 Inhibitor I -0.026 | ibrutinib -0.017 | [9] -0.063 | ralimetinib 0.001 | [10] -0.024 | [11] -0.08 | [12] 0.039 | [13] 0.049 | [14] 0.027 | [15] -0.062 | [16] -0.004

IGF2BP3 (UniProt O00425)
Sequence of UniProt O00425 (O00425 whole entry, looked up): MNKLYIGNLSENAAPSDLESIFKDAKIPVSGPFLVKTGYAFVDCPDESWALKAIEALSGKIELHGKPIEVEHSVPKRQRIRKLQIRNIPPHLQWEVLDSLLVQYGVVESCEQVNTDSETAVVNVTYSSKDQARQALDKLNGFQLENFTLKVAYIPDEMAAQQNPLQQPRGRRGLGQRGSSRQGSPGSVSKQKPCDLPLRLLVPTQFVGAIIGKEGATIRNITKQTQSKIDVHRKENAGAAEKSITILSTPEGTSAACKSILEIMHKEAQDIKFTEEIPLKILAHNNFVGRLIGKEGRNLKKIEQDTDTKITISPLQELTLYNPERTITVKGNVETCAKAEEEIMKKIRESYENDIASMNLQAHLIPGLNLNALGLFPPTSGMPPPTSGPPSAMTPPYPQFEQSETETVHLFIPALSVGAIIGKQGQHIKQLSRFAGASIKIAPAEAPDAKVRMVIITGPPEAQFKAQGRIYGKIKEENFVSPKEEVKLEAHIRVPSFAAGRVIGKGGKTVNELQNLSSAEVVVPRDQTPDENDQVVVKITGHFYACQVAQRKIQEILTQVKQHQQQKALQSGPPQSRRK
inactive: erlotinib 0.04 | [1] 0.023 | [2] -0.007 | [3] 0.003 | [4] 0.005 | [5] 0.024 | [6] -0.067 | [7] 0.026 | [8] 0 | IRAK-1-4 Inhibitor I -0.018 | ibrutinib 0.006 | [9] -0.019 | ralimetinib -0.012 | [10] 0.011 | [11] 0.024 | [12] -0.009 | [13] 0.011 | [14] -0.047 | [15] 0.007 | [16] 0.021

KBTBD4 isoform 2 (UniProt Q9NVX7)
Sequence of UniProt Q9NVX7 (Q9NVX7 whole entry, looked up): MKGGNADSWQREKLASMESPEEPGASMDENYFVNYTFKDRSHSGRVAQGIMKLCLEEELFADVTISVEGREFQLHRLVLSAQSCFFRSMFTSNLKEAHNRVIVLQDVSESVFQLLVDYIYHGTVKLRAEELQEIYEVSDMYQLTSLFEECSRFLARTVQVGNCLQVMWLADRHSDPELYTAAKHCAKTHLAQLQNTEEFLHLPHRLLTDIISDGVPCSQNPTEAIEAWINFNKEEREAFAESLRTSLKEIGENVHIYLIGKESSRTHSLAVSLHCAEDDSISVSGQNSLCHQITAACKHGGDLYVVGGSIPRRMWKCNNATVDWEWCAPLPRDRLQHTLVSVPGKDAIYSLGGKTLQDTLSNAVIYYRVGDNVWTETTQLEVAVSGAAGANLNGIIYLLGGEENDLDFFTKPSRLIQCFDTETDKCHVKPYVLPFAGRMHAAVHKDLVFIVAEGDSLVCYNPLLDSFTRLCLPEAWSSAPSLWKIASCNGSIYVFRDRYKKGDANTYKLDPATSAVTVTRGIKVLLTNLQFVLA
inactive: erlotinib 0.09 | [1] 0.013 | [2] 0.036 | [3] 0.013 | [4] -0.096 | [5] 0.016 | [6] -0.073 | [7] -0.028 | [8] 0.013 | IRAK-1-4 Inhibitor I -0.017 | ibrutinib 0.051 | [9] -0.026 | ralimetinib -0.069 | [10] 0.009 | [11] -0.039 | [12] -0.156 | [13] -0.045 | [14] 0.142 | [15] -0.014 | [16] 0.031

HLTF (UniProt Q14527)
inactive: erlotinib 0.052 | [1] -0.019 | [2] 0.081 | [3] -0.003 | [4] -0.032 | [5] -0.028 | [6] 0.008 | [7] -0.053 | [8] 0.015 | IRAK-1-4 Inhibitor I -0.019 | ibrutinib 0.016 | [9] 0.054 | ralimetinib 0.024 | [10] -0.017 | [11] -0.023 | [12] 0.046 | [13] 0.048 | [14] -0.022 | [15] 0.003 | [16] -0.018

GNE isoform 2 (UniProt Q9Y223)
inactive: erlotinib 0.035 | [1] -0.067 | [2] -0.042 | [3] -0.032 | [4] 0.011 | [5] 0.064 | [6] -0.031 | [7] -0.024 | [8] 0.023 | IRAK-1-4 Inhibitor I -0.042 | ibrutinib -0.036 | [9] 0.009 | ralimetinib 0.033 | [10] -0.036 | [11] -0.007 | [12] -0.011 | [13] -0.036 | [14] -0.001 | [15] 0.069 | [16] 0.009

HARS (UniProt P12081)
inactive: erlotinib -0.034 | [1] 0.006 | [2] -0.002 | [3] 0.021 | [4] -0.036 | [5] -0.005 | [6] 0.019 | [7] -0.016 | [8] 0.001 | IRAK-1-4 Inhibitor I -0.002 | ibrutinib -0.049 | [9] 0.022 | ralimetinib -0.002 | [10] 0.015 | [11] -0.039 | [12] -0.015 | [13] 0.008 | [14] 0.005 | [15] 0.008 | [16] 0.005

KHK isoform 2 (UniProt P50053)
inactive: erlotinib -0.07 | [1] 0.024 | [2] 0.072 | [3] -0.005 | [4] 0.044 | [5] 0.069 | [6] 0.044 | [7] 0.032 | [8] -0.018 | IRAK-1-4 Inhibitor I 0.084 | ibrutinib 0.023 | [9] 0.039 | ralimetinib 0.001 | [10] -0.032 | [11] -0.033 | [12] 0.013 | [13] -0.025 | [14] 0.185 | [15] -0.033 | [16] -0.04

GSE1 (UniProt Q14687)
Sequence of UniProt Q14687 (Q14687 whole entry, looked up): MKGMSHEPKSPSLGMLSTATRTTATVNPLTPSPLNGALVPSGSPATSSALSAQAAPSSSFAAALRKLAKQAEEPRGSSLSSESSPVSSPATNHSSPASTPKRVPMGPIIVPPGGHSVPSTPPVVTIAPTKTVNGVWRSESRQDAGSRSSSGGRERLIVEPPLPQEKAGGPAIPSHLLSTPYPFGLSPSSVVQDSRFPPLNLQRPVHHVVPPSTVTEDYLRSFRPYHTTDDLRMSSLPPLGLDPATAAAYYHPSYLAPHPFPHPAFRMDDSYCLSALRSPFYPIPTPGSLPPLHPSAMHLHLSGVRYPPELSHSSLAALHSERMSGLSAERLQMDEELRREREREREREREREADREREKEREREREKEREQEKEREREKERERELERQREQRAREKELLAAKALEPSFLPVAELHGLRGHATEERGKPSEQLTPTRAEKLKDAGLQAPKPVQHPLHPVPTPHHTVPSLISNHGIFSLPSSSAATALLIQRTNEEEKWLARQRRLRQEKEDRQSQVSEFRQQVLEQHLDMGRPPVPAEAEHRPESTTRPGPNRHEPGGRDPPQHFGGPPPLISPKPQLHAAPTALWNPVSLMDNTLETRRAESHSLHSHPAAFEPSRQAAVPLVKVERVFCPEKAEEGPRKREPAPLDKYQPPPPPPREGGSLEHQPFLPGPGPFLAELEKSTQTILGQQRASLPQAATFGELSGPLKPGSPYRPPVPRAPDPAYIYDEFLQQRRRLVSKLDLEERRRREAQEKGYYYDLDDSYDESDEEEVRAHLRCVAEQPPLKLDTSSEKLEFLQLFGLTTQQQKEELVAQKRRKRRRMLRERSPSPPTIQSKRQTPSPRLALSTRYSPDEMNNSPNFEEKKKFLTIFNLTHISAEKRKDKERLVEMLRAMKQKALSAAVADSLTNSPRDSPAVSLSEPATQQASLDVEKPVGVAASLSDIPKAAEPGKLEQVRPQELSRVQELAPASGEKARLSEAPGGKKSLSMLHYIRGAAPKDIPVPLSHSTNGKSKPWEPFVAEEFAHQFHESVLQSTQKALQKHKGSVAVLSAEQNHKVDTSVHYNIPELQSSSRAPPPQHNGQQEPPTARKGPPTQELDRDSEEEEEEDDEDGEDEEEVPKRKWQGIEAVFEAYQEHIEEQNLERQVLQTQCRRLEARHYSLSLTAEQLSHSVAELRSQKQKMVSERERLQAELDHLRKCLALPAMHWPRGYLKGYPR
inactive: erlotinib 0.012 | [1] -0.022 | [2] 0.025 | [3] 0.003 | [4] -0.001 | [5] -0.013 | [6] -0.048 | [7] -0.032 | [8] -0.018 | IRAK-1-4 Inhibitor I -0.011 | ibrutinib 0.006 | [9] -0.021 | ralimetinib 0.015 | [10] -0.026 | [11] -0.004 | [12] -0.009 | [13] 0.008 | [14] -0.055 | [15] 0.035 | [16] -0.016

HMGB2 (UniProt P26583)
inactive: erlotinib -0.007 | [1] 0.039 | [2] 0.007 | [3] 0.008 | [4] -0.017 | [5] 0.046 | [6] 0.013 | [7] 0.014 | [8] -0.008 | IRAK-1-4 Inhibitor I -0.026 | ibrutinib -0.038 | [9] 0.012 | ralimetinib -0.034 | [10] 0.026 | [11] 0.014 | [12] -0.013 | [13] -0.001 | [14] -0.035 | [15] 0.015 | [16] -0.004

HNRNPAB isoform 3 (UniProt Q99729)
Sequence of UniProt Q99729 (Q99729 whole entry, looked up): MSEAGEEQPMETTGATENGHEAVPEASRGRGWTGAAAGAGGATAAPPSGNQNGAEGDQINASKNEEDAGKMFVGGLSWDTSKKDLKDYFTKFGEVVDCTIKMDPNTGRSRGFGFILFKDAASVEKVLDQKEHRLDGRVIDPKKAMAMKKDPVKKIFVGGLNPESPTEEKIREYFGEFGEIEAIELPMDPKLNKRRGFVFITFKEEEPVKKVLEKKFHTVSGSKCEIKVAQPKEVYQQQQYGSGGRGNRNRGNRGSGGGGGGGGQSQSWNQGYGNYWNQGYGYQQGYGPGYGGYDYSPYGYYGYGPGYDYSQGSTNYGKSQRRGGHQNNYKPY
inactive: erlotinib -0.032 | [1] -0.214 | [2] 0.017 | [3] -0.007 | [4] 0.002 | [5] -0.001 | [6] -0.012 | [7] 0.003 | [8] 0 | IRAK-1-4 Inhibitor I 0.009 | ibrutinib -0.029 | [9] -0.159 | ralimetinib -0.037 | [10] 0.006 | [11] -0.007 | [12] 0.055 | [13] -0.003 | [14] -0.01 | [15] -0.013 | [16] 0

HDAC1 (UniProt Q13547)
Sequence of UniProt Q13547 (Q13547 whole entry, looked up): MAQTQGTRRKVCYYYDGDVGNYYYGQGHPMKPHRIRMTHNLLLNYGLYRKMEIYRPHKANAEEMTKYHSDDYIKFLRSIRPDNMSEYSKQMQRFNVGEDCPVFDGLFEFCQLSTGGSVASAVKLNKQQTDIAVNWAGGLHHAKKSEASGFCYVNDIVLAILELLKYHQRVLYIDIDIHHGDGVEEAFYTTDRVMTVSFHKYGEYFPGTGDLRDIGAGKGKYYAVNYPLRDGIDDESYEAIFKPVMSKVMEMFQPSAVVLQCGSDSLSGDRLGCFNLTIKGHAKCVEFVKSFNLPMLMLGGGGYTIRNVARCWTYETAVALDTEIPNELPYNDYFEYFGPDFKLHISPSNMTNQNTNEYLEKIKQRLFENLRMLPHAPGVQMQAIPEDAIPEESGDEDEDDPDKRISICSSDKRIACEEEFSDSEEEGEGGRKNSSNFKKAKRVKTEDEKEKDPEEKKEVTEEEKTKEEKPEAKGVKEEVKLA
inactive: erlotinib 0 | [1] -0.046 | [2] -0.012 | [3] 0.015 | [4] 0.003 | [5] -0.013 | [6] -0.024 | [7] -0.014 | [8] -0.036 | IRAK-1-4 Inhibitor I -0.043 | ibrutinib -0.026 | [9] -0.001 | ralimetinib 0.031 | [10] 0.01 | [11] -0.001 | [12] 0.001 | [13] -0.008 | [14] -0.022 | [15] 0.008 | [16] 0.011

GTF2H4 (UniProt Q92759)
Sequence of UniProt Q92759 (Q92759 whole entry, looked up): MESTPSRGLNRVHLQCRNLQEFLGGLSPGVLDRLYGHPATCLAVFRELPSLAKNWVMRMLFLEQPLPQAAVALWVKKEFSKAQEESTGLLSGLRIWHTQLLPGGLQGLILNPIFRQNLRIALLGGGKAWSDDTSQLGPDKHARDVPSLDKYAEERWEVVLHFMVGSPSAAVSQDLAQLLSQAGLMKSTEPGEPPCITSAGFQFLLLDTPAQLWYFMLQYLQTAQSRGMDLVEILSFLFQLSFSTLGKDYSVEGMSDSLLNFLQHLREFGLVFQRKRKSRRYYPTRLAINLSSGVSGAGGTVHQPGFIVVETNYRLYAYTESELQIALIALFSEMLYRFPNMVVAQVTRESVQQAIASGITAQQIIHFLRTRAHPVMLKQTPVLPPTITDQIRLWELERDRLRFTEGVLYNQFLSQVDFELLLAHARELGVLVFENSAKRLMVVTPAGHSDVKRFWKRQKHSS
inactive: erlotinib -0.013 | [1] -0.049 | [2] -0.013 | [3] 0.037 | [4] -0.059 | [5] -0.001 | [6] 0.141 | [7] 0.056 | [8] -0.004 | IRAK-1-4 Inhibitor I -0.044 | ibrutinib 0.039 | [9] 0.003 | ralimetinib 0.058 | [10] -0.006 | [11] 0.021 | [12] 0.054 | [13] -0.014 | [14] -0.015 | [15] 0.052 | [16] 0.037
